TGFb inhibitor: inhibitors of TGF-b signaling; HepG2 CAGA-GFP TGF-b/SMAD3 reporter, GFP fluorescence, 18 h; TGF-beta stimulated, 500 pg/mL final; Potency, µM (highest dose often 46.1 µM), without a hit: top-dose activity, negative = inhibition, most hits filed as inhibitors; actives 1.2% (n = 410,000); AID 588855; note: potency is the fitted concentration of half-maximal effect; % is set by controls: 0 for no effect and ±100 for the full control effect; nearly all actives have a fitted effect of over 65% in size
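Cell-based qHTS in HEPG2 carrying a CAGA-GFP Smad reporter; compounds added before 500 pg/mL final TGF-beta, 18 h incubation at 37 degrees C, GFP fluorescence quantified per cell by imaging cytometry.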
HepG2 viability: kills HepG2 cells in TGF-b inhibitor counter-screen | actives 0.76% (n = 410,000) | Potency, µM (top dose mostly 46.1 µM), inactives show top-dose activity change, negative = cytotoxicity, most hits filed as cytotoxic | HepG2 CAGA-GFP viability, ATP luminescence, 18 h; note: potency is the fitted concentration of half-maximal effect
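HepG2 CAGA-GFP cells (1000/well, DMEM with 1% FBS) received compound, then TGF-beta at 500 pg/mL final, and were incubated 18 hours at 37 degrees C. Viability was read by CellTiter-Glo luminescence. Media-only wells were set as complete cell-killing and DMSO as no toxicity.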
ATXN2 expr inh: inhibitors of ATXN2 expression. actives 0.72% (n = 360,000). Potency, µM (titrated, usually from 57 µM), for the others: at the top dose activity change, negative = inhibition, actives largely listed as inhibitors. HEK-293 ATXN2-luciferase reporter, luminescence, 24 h. AID 1745845; note: potency is the fitted concentration of half-maximal effect; % is set by controls: 0 for no effect and ±100 for the full control effect; nearly all actives have a fitted effect of over 55% in size
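qHTS (up to 57 uM final) was run with 24 h compound exposure of reporter cells at 37 °C. Each well was multiplexed: SteadyGlo luminescence measured ATXN2-luciferase expression after a fluorogenic Gly-Phe-AFC viability readout (25 uM final).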
uPA surface inh: inhibitors of cell surface uPA generation | cell surface uPA generation assay, qHTS | AID 540303 | Potency, µM (top dose mostly 38.3 µM), without a hit: at the highest dose activity change, negative = inhibition, usual class: inhibitors | actives 0.31% (n = 330,000); active = well fitted inhibition curve with a large enough effect; inconclusive = small, poorly fitted or top-dose-only effect; inactive = no such curve, though single readings can be large or run the other way; tested in mouse RAW 264.7 cells; note: potency is the fitted concentration of half-maximal effect; % is set by controls: 0 for no effect and ±100 for the full control effect; nearly all actives have a fitted effect of over 55% in size
Giardia killer: kills Giardia lamblia. actives 0.15% (n = 340,000). activity change, % at 7.66 µM, hits read low. Giardia lamblia trophozoite viability; in the data active = activity change below about -80%; inconclusive = between about -30% and that limit;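 note: parasites exposed to compound for two days anaerobically before the ATP read; % is set by controls: 0 for no effect and ±100 for the full control effect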
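Compounds were tested on trophozoites seeded at 100 cells/well and held 48 hrs at 37 deg C anaerobically. An ATP-based luminescent kit measured the remaining live cells.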
ATXN viability: viability counter-screen for ATXN expression inhibitors; S2 cells (HEK-293 line with an ATXN2-luciferase reporter) viability, CellTiter-Fluor protease fluorescence, 24 h; Potency, µM (highest dose often 56.7 µM), actives largely listed as cytotoxic; actives 0.49% (n = 400,000); AID 651635; note: potency is the fitted concentration of half-maximal effect; nearly all actives have a fitted effect of over 40% in size
Numbers without * were called inactive; i = inactive; ? = inconclusive; . = no result shown; ! = not active in a repeat. This is a sample that favours compounds with a hit; in the whole collection about 2.6% have one here. Unless noted, calls come from the whole dose curve; as a rule, active = well fitted curve in the direction sought with a large enough effect; inconclusive = small, poorly fitted or top-dose-only effect, or another doubt; inactive = no such curve, though single readings can be large; an effect the other way counts as inactive or inconclusive.

SMILES	TGFb inhibitor	HepG2 viability	ATXN2 expr inh	uPA surface inh	Giardia killer	ATXN viability
Cc1ccc2c(c1)ncc[n+]2CC(=O)c1ccc(F)cc1	?	-29%	.	.	.	.
Cn1nnnc1Sc1ncnc2scc(Br)c12	2.2µM*	-37%	18µM*	2.8µM*	-4	i
Cc1nc(NCC(=O)c2c[nH]c3ccccc23)sc1C	?	-17%	.	.	.	.
Cc1oc(-c2ccccc2F)nc1CS(=O)(=O)CC(=O)NCCCc1ccccc1	3%	4%	-14%	-3%	-18	?
COc1ccc(Sc2nc(-c3ccccn3)ncc2OC)cc1	-3%	-14%	22µM*	1%	12	?
CC1CN(Cc2cccn2-c2cccnc2)Cc2cc(Cl)ccc2O1 (stereo not drawn)	.	.	.	.	.	i
Cc1cccc(-c2nn3c(=O)cc(CN4CCN(S(=O)(=O)c5ccc(Cl)cc5)CC4)nc3s2)c1	-18%	-21%	-1%	.	.	i
N#CNC(=Nc1ccccc1)SCc1ccc(C(=O)O)cc1	-2%	-4%	12%	-3%	5	i
CC1CCCCc2nc3c(c(=O)n21)CCCC3 (stereo not drawn)	7%	2%	0%	.	.	i
Cc1ccc(/C=C/C(=O)c2ccccc(=O)c2O)cc1C	10µM*	-48%	?	-18%	-2	?
COc1ccc(Nc2nc(N)c([N+](=O)[O-])c(NCCO)n2)cc1	?	-35%	-19%	2%	31	i
Cc1c(C(=O)N2CCCC2)sc2ncnc(NCCN(C)C)c12	.	.	.	.	.	i
O=C(C[C@H]1C[C@H](C(=O)N2CCOCC2)[C@@]2(CCC3CCCC3)c3[nH]c4ccc(Cl)cc4c3CCN2C1=O)NCCCn1ccnc1	11µM*	-82%	?	13µM*	-21	.
Cc1ccc(C)c(N2CCN(C(=O)c3cc4ccc5cccnc5c4[nH]3)CC2)c1	16µM*	-23%	.	.	.	.
COCCCC/C(=N\OCCN)c1ccc(C(F)(F)F)cc1	2%	-41%	16µM*!	?	-23	?
Nc1nc2ccccc2n1Cc1ccc(F)cc1	.	.	-16%	.	.	i
Cc1ccc(NC(=O)CSc2ncccn2)cc1F	-8%	-9%	.	-1%	9	i
Cc1ccc(-c2cc(C3C4C=CCCC4(C)C(=O)N3Cc3ccccc3)ccc2F)cc1 (stereo not drawn)	-2%	-27%	.	.	-23	.
CCc1nc2ccc(C(=O)NCCCN3CCCC3=O)cn2c1N(C)CCC(C)C	-93%	-93%	-15%	.	.	i
COc1ccc(Nc2nnc(-c3ccc(C)c(S(=O)(=O)N4CCN(C)CC4)c3)c3ccccc23)cc1	14µM*	25%	?	.	.	?
CCc1nc2c(OCCC3CCCCC3)cccn2c1N(C=O)Cc1ccc(OC)cc1	?	20µM*	?	.	.	i
Cc1ccc(Cc2cnc(NC(=O)/C(C#N)=C/c3ccc(-c4ccc([N+](=O)[O-])cc4)o3)s2)cc1	-5%	-8%	16µM*	5%	2	.
COc1ccc(Cn2nc(-c3ccccc3)c(N3CCCCC3)cc2=O)cc1	?	22µM*	-21%	-1%	6	i
Cc1cc(C)c(S(=O)(=O)NCCc2sc3nc(-c4ccc(F)cc4)nn3c2C)c(C)c1	11µM*	-50%	.	.	.	.
C/C(=N/NC(=O)c1ccncc1)C(=O)O	.	.	8%	.	.	i
SMILES	TGFb inhibitor	HepG2 viability	ATXN2 expr inh	uPA surface inh	Giardia killer	ATXN viability
CCn1c(SCC(=O)Nc2ccc(C(C)=O)cc2)nc2nc3c(cc2c1=O)CCCC3	3%	-19%	?	.	-2	28µM*
COC(CNC(=O)c1ccc2c3c(onc13)-c1ccccc1C2=O)OC	11µM*	-95%	?	-14%	-15	.
Cc1cccc(C)c1NC(=S)N=Nc1c(O)n(C)c2ccc(S(=O)(=O)N3CCOCC3)cc12	-6%	-24%	?	0%	5	i
S=C(Nc1ccc(Nc2ccccc2)cc1)Nc1ccccn1	?	-3%	-35%	-1%	-6	i
COc1ccc(C(=O)Nc2ccc(N3CCOCC3)cc2)cc1S(=O)(=O)N1CCCC1	2%	-2%	-2%	11%	3	i
C=C(C)C(=O)Oc1ccc(N=Nc2ccc(C)cc2)ccc1=O	?	-32%	?	-2%	-6	32µM*
O=C(CN1CCN(CC(=O)Nc2ccccc2F)CC1)Nc1ccc(Cl)c(C(F)(F)F)c1	-10%	-66%	?	.	.	?
CC1Sc2ccc(C(=O)NCc3ccccn3)cc2NC1=O (stereo not drawn)	?	-38%	?	3.2µM*	0	i
COc1cc2nc(-c3cc(F)ccc3O)nc(N[C@@H]3CNC[C@@H]3C(C)(C)O)c2cc1OC	.	.	22µM*	.	.	.
Cc1cc(Cl)ccc1OCC(=O)Nc1cccc(-c2nc3ccccc3o2)c1	-3%	3%	.	.	.	.
CCN(Cc1ccccc1)c1ccc(/C=C/c2nccc3ccccc23)cc1	0%	-13%	.	.	.	.
Cn1c(=O)[nH]c2ncn(C)c2c1=O	0%	-7%	-5%	8%	8	i
COCCN1CCN(C(=O)c2cnn(-c3nccc(-c4ccccc4F)n3)c2-c2ccco2)CC1	.	.	.	.	.	i
CCOc1ccccc1OCCNC(C)Cc1ccc(OC)c(S(N)(=O)=O)c1 (stereo not drawn)	.	.	-4%	.	.	.
Cc1cc(N2CCN(C(=O)c3ccco3)CC2)n2nc(-c3cccc(Cl)c3)cc2n1	?	-22%	20µM*	.	-2	.
Cc1ccc(C(=O)NCCc2nnc3n2CCN(C(=O)c2ccnc(Cl)c2)CC3)cc1	.	.	.	.	.	i
COc1cc(-c2cnc3c(NC(C)=O)cc(-c4ccc(N5CCN(C)CC5)cc4)cn23)cc(OC)c1OC	-7%	-78%	14µM*	.	.	.
COCC(=O)Nc1cc(C(=O)N2CCCC2c2nccs2)c2c(c1)nc(-c1ccncc1)n2C (stereo not drawn)	.	.	.	.	.	i
O=C(NCCO)c1ccc2c3n(nc2c1)-c1ccc(Cl)cc1CO3	0%	0%	13%	?	12	i
Cc1ccccc1C(=O)N1CCN(c2ccc(NC(=O)c3ccco3)cc2Cl)CC1	?	-20%	32µM*	-15%	8	?
NC(=S)N/N=C/c1ccc(-c2ccc(SC(F)F)cc2)o1	10µM*	-53%	-17%	-13%	11	i
CCc1ccccc1NC(=O)Cn1nnc(C(=O)NCc2cccc(OC)c2)c1N	11%	9%	.	4µM*	12	i
Cc1cc(-c2ccnc(-n3ncc(C(=O)N(C)Cc4nccs4)c3C)n2)c(C)s1	.	.	.	.	.	i

Assay outcomes: PubChem BioAssay, National Center for Advancing Translational Sciences (NCATS)
